In all, about 2,100 compounds went through this assay and about 590 (28%) were called active. About 42% were inconclusive and are not listed. The list shows a part of the results. Values without a mark were called inactive. Calls follow the shape of the dose curve; as a rule, active = well fitted inhibition curve with a large enough effect; inconclusive = small, poorly fitted or top-dose-only effect; inactive = flat fitted curve, though single readings scatter.
biological target: DNA dC->dU-editing enzyme APOBEC-3F (Homo sapiens) (UniProt Q8IUX4); assay: qHTS for inhibitors of Vif-A3F interactions: Cherry picks; details: HeLa A3F-eYFP + Vif (tagged APOBEC3F with the HIV-1 protein that degrades it), eYFP fluorescence, 24 h; also: nearly all actives have a fitted effect of over 70% in size;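 as to max response: % of control where 0% means no effect; active compounds raise eYFP fluorescence by blocking Vif-driven A3F loss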
Sequence (Q8IUX4 whole entry, looked up): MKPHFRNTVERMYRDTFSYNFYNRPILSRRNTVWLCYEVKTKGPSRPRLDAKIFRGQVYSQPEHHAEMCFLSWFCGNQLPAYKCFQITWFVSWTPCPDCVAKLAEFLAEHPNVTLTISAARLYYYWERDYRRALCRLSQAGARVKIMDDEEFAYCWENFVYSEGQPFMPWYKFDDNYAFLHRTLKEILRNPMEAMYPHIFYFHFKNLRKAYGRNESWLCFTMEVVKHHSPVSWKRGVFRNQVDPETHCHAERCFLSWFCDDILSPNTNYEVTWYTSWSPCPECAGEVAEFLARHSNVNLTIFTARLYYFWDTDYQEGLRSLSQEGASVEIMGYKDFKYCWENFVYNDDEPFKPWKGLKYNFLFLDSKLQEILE
From the text: The recent discovery and characterization of host restriction factors, which provide a potent defense to invading retroviruses, has provided new targets for antiviral drug development. APOBEC3G (A3G) and APOBEC3F (A3F) are potent cytidine deaminases that block HIV-1 replication; HIV-1 expresses the Vif protein, which counteracts A3G and A3F by binding to them and inducing their proteasomal degradation. The Vif-A3G and Vif-A3F interactions provide two potential targets for development of small molecules which can interfere with the ability of Vif to degrade A3G or A3F. […] To identify inhibitors that can interfere with Vif mediated degradation of A3G and A3F, we have developed Hela cell lines that stably express A3G or A3F tagged with eYFP at the C-terminal end (A3G-eYFP or A3F-eYFP, respectively) and Vif. In the absence of an inhibitor, Vif induces degradation of A3G-eYFP and A3F-eYFP, and the cells are not fluorescent. In the presence of an inhibitor, it is expected that Vif will be unable to degrade A3G-eYFP and/or A3F-eYFP, resulting in an increase in yellow fluorescence. In this assay, Vif A3F was screened against the cherry picks ordered from the MLSMR. NIH Chemical Genomics Center [NCGC] NIH Molecular Libraries Probe Centers Network [MLPCN] MLPCN Grant: MH093245 Assay Submitter (PI): Vinay Pathak, National Cancer Institute
A3F-Vif cells were harvested from T225 flask and resuspended in phenol free OPTI-MEM medium with 5% FBS. Then 5 uL of 140,000 cells/mL resuspended cells was dispensed into each well of low base Aurora COC 1,536-well plates (black walled, clear bottom) using a Multidrop Combi dispenser. After overnight culture at 37 deg C with 5% CO2, a total of 23 nL of compounds at 5 selected concentrations from the NPC or positive control (2 mM stock of MG132) in DMSO was transferred to each well of the assay plate using a pintool (Kalypsys, San Diego, CA), and the plates were further incubated at 37 deg C with 5% CO2 for 24 hours. After that, the plates were measured on Acumen Explorer (TTP Lab Tech). The fluorescence was detected by 488 nm/Ex and […].
Potency is read from the fitted curve at half-maximal effect.

| SMILES | max response [%] | Potency |
| --- | --- | --- |
| CN1/C(=C\C=C2/SC(=S)N(CC(=O)O)C2=O)C(C)(C)c2ccccc21 | -6.86 |  |
| CCN(CC)c1ccc(/C=C/c2cc(-c3ccccc3)c3ccccc3n2)cc1 |  | 5.59 µM (active) |
| COc1cccc(C(=O)c2sc3nc(-c4ccccc4)cc(C(F)(F)F)c3c2N)c1 |  | 1.46 µM (active) |
| O=C(O)c1ccccc1/C=N/Nc1ccc(S(=O)(=O)N2CCOCC2)cc1[N+](=O)[O-] | -0.875 |  |
| CC(=O)c1cccc(-c2ccnc3c2CC(C(=O)Nc2ccc(Cl)cc2)O3)c1 (configuration not stated) | -28.2 |  |
| Cc1ccc2[nH]c(C)c(/C=C/c3cc[n+](C)cc3)c2c1 |  | 0.994 µM (active) |
| CCN(CC)c1ccc2c(c1)OC(N)=C(C#N)C2c1cccnc1 (configuration not stated) |  | 17.7 µM (active) |
| C/C(=N\NC(=S)NC(C)C)c1ccc(C(C)(C)C)cc1 | -1.78 |  |
| CC1=CN2C(=N)/C(=C/c3ccc([N+](=O)[O-])o3)C(=O)N=C2S1 |  | 14 µM (active) |
| CN(C)c1ccc2nc3c(=O)[nH]c(=O)nc-3n(CC(O)C(O)C(O)CO)c2c1 (configuration not stated) | -2.88 |  |
| COc1ccc(NC(=O)C2Cc3c(-c4ccc(NC(C)=O)cc4)ccnc3O2)cn1 (configuration not stated) | -27.7 |  |
| CC(C)(C)c1ccc(Cn2c(=O)cnc3ccccc32)cc1 | -25.6 |  |
| Cc1ccc(NC(=S)N/N=C2\CCCCC2C)cc1 (configuration not stated) | 0.346 |  |
| Cc1cccc(N=C2NC(=O)/C(=C/c3cccn3C)S2)c1 | -9.23 |  |
| Cc1ccc2nc(-c3ccccn3)c(Nc3ccccc3C)n2c1 | -2.29 |  |
| O=C(O)c1ccc(-c2ccc(/C=N/Nc3ccc([N+](=O)[O-])cc3)o2)cc1 |  | 15.8 µM (active) |
| O=C(N/N=C/c1ccc2c(c1)OCO2)c1ccc2c(c1)OCCO2 | -24.9 |  |
| CCC(C)Sc1cc(-c2nc3ccccn3c2NC2CCCCC2)ccc1OC (configuration not stated) | -11.6 |  |
| O=C(NCc1ccco1)c1cccc2c1C(=O)c1ccc(N3CCC(Cc4ccccc4)CC3)cc1S2(=O)=O |  | 23.1 µM (active) |

| SMILES | max response [%] | Potency |
| --- | --- | --- |
| Cc1ccc(NC(=O)CSc2n[nH]c(-c3ccccn3)n2)cc1 | -3.6 |  |
| O=C(N/N=C/C=C/c1ccco1)c1ccncc1 | -0.284 |  |
| COc1cccc(N=C2NC(=O)/C(=C/c3cc([N+](=O)[O-])ccc3O)S2)c1 | -16.1 |  |
| Cc1cccc(NC(=O)/C=C/c2ccc([N+](=O)[O-])s2)c1 |  | 3.26 µM (active) |
| COc1ccc(-n2cc3c(-c4cccc(Br)c4)nnc(C)c3n2)cc1 | -1.46 |  |
| COc1ccc2nc3ccccc3nc2c1NC(=O)c1ccc(Br)cc1 |  | 18.4 µM (active) |
| CC[N+](C)(C)c1ccc(/C=C/c2ccncc2)cc1 |  | 4.11 µM (active) |
| Cn1nnnc1SCCNCc1cc(Br)ccc1OCc1ccccc1Cl | -14.7 |  |
| O=C(Nc1cc(Cl)ccc1-n1cncn1)c1ccc([N+](=O)[O-])s1 |  | 15.8 µM (active) |
| COCCNC(=S)N/N=C(\C)c1ccccc1O | 0.575 |  |
| COC(=O)Cn1c(C)c(/C=C/c2cc[n+](C)cc2)c2ccccc21 |  | 18.4 µM (active) |
| CN(C)c1ccccc1-c1cc(NC=O)c2ncc(-c3cccc(C(F)(F)F)c3)n2c1 |  | 15.8 µM (active) |
| Cc1ccc(NC(=O)CSc2ccccc2NC(=O)c2cccc(Cl)c2)cc1Cl | -5.67 |  |
| O=[N+]([O-])c1ccc(N/N=C/c2c[nH]c3ccccc23)c(S(=O)(=O)Nc2ccc(Cl)cc2)c1 |  | 18.4 µM (active) |
| COc1ccc(S(=O)(=O)Nc2cc(Sc3ncn[nH]3)c(O)c3ccccc23)cc1 | -14.9 |  |
| Fc1ccc(CNc2nc3ccc(Cl)cc3n3nnnc23)cc1 | -20.9 |  |
| Cc1ccc(NC(=O)c2ccc(NCC3CCCO3)c([N+](=O)[O-])c2)cc1Cl (configuration not stated) |  | 20.6 µM (active) |
| COc1ccc(NC(=O)c2sc3nc(-c4ccc(OC)cc4)cc(C(F)(F)F)c3c2N)cc1 |  | 1.3 µM (active) |
| O=C(/C=C/c1ccco1)NC(=S)Nc1ccc(N2CCCC2)cc1 | -28 |  |

| SMILES | max response [%] | Potency |
| --- | --- | --- |
| CC(C)Cn1c(N)c(C(=O)COC(=O)c2ccc([N+](=O)[O-])o2)c(=O)n(C)c1=O | 3.32 |  |
| COc1cc(/C=C2/CC/C(=C/c3ccc(O)c(OC)c3)C2=O)ccc1O | -11.3 |  |
| COC(=O)[C@@H]1Cc2c([nH]c3ccccc23)C(C)(C)N1C(=O)CCl | -14.3 |  |
| Cc1ccc(-n2c(O)c(/C=C3/C(c4ccccc4)=Nc4ccccc43)c(=O)[nH]c2=O)cc1 | -12.3 |  |
| C#CCSc1nc(-c2cccs2)ccc1C#N | -28.5 |  |
| CN(C)c1ccc2ccc3cccc4ccc1c2c34 |  | 9.2 µM (active) |
| COc1ccc(/C=N/n2cc(-c3ccccc3)nc2N)cc1 | -18.9 |  |
| ClCc1nc2ccccc2n1Cc1ccccc1 |  | 18.4 µM (active) |
| CCN(CC)c1ccc2cc(-c3nc(-c4cc(OC)c(OC)c(OC)c4)no3)c(=O)oc2c1 |  | 0.366 µM (active) |
| CC[n+]1ccccc1/C=C/c1ccc(N(C)C)cc1 |  | 20.6 µM (active) |
| C=CCN1C=CC(=C/C=C(/C#N)C(=O)OCC)C=C1 | -21.4 |  |
| COc1ccc(NC(=O)C2Cc3c(-c4cccc(C(C)=O)c4)ccnc3O2)cn1 (configuration not stated) | -25.1 |  |
| O=C(Oc1ccc(Cl)c2cccnc12)c1ccco1 | -0.0527 |  |
| CNc1ccc(/C=C/c2ccnc3ccccc23)cc1 |  | 14.6 µM (active) |
| O=C(OCC12CC3CC(CC(C3)C1)C2)c1ccc(NCc2cc(O)ccc2O)cc1 | -19.8 |  |
| Nc1c(C(=O)Nc2ccc(F)cc2)sc2nc(-c3cccs3)cc(C(F)(F)F)c12 |  | 1.64 µM (active) |
| Cc1sc2ncn(CC(=O)NCc3ccccc3)c(=O)c2c1C | -23.3 |  |
| CC(C)(C)c1ccc(Oc2ccc(NC(=O)c3ccccc3C(=O)O)cn2)cc1 | 1.93 |  |
| O=C(Nc1nc2ccccc2s1)c1ccc([N+](=O)[O-])o1 | -26.2 |  |
